The supplement of paper PMC10849652
Of roughly 7,900 targets only a part is listed; those with a hit were picked by preference. About 0.6% of all pairs of compound and target were hits. Values without a mark were called inactive.

Columns and labels:
Experiment in all cases: log2 fold change, soluble protein after heating vs DMSO (PISA); higher = thermal stabilisation; K562 cells, 10 uM, 30 min; active = over 0.2 and 3.5 SD of the protein, either way, in both replicates (recomputed)
[1] = compound: CC[C@@H]1C(=O)N(C)c2cnc(Nc3ccc(C(=O)NC4CCN(C)CC4)cc3OC)nc2N1C1CCCC1
Outline: (§1)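 K562 cells (2×10^6 cells/mL) were treated with 10 μM compound for 30 min, and aliquots were heated for 3 min over 48°C-58°C. Pooled aliquots were extracted in PBS with 0.5% NP-40 at 4°C, and the supernatant after 21,000xg for 90 min was measured by TMTpro 16plex LC-MS/MS with channel sums equalised. Reported thermal stability, relative to control samples and from duplicates, is a log2 fold change.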

[2] = compound: CC[C@@H]1C(=O)N(C)c2cnc(Nc3ccc(C(=O)N[C@H]4CC[C@H](N5CCN(CC6CC6)CC5)CC4)cc3OC)nc2N1C(C)C [volasertib]
Outline: as §1

[3] = compound: CC[C@H](C)N1C=C(C2=C(C=C(C=C21)C3=CN=C(C=C3)N4CCNCC4)C(=O)NCC5=C(C=C(NC5=O)C)C)C
Outline: as §1

[4] = compound: CC[C@H](C)[C@@H](C(=O)N[C@@H]([C@@H](C)O)C(=O)N[C@@H](CC(C)C)C(=O)[C@]1(CO1)C)NC(=O)[C@H]([C@@H](C)CC)N(C)C(=O)C [epoxomicin]
Outline: as §1

[5] = compound: CCn1c(C(=O)N(C2CC2)C2CC2)cc2c3c(ncn3C)c(Nc3cc(C)n(C)n3)nc21
Outline: as §1

[6] = compound: CCn1cc(-c2ccnc3[nH]c(-c4cccc(CN(C)C)c4)cc23)c(-c2ccc(NC(=O)N(C)C)cc2)n1
Outline: as §1

[7] = compound: CN(C)CC(=O)Nc1ccc2[nH]c(=O)c3ccccc3c2c1
Outline: as §1

[8] = compound: CN(CCOC1=CC=C(C=C1)C[C@H]2C(=O)NC(=O)S2)C3=CC=CC=N3 (racemic) [rosiglitazone]
Outline: as §1

[9] = compound: CN1C2=C(C3=C1C(=O)N(N=C3)CC4=CC(=CC=C4)N)SC(=C2)S(=O)C
Outline: as §1

[10] = compound: CN1CCC(CNc2ccc3ncc(-c4cccc(OC(F)(F)F)c4)n3n2)CC1
Outline: as §1

[11] = compound: CN1CCN(CCOc2cc(OC3CCOCC3)c3c(Nc4c(Cl)ccc5c4OCO5)ncnc3c2)CC1 [saracatinib]
Outline: as §1

[12] = compound: CN1CCN(c2nc(C3=C(c4c[nH]c5ccccc45)C(=O)NC3=O)c3ccccc3n2)CC1 [sotrastaurin]
Outline: as §1

[13] = compound: CN1CC[C@H](c2c(O)cc(O)c3c(=O)cc(-c4ccccc4Cl)oc23)[C@H](O)C1 [alvocidib]
Outline: as §1

[14] = compound: CN1CCc2c(c3ccccc3n2Cc2ccc(C(=O)NO)cc2)C1 [Tubastatin A]
Outline: as §1

[15] = compound: CNC(=O)C1=CC=CC=C1NC2=NC(=NC=C2Cl)NC3=C(C=C(C=C3)N4CCOCC4)OC
Outline: as §1

[16] = compound: CNC(=O)c1ccc(Nc2ncc(C(F)(F)F)c(NCc3nccnc3N(C)S(C)(=O)=O)n2)cc1 [defactinib]
Outline: as §1

[17] = compound: CNCc1ccc(-c2[nH]c3cc(F)cc4c3c2CCNC4=O)cc1 [rucaparib]
Outline: as §1

[18] = compound: CNc1nc(-c2ccc3c(N)n[nH]c3c2)cc(N2C[C@@H](C(=O)NC3CCCCC3)CC[C@H]2C)n1
Outline: as §1

[19] = compound: COC(=O)N[C@@H](C)CNc1nccc(-c2cn(C(C)C)nc2-c2cc(Cl)cc(NS(C)(=O)=O)c2F)n1 [encorafenib]
Outline: as §1

[20] = compound: COC(=O)[C@H](CCSC)NC(=O)C1=C(C=C(C=C1)NC[C@H](CS)N)C2=CC=CC=C2
Outline: as §1

UniProt Q13418, sequence (Q13418 whole entry, looked up): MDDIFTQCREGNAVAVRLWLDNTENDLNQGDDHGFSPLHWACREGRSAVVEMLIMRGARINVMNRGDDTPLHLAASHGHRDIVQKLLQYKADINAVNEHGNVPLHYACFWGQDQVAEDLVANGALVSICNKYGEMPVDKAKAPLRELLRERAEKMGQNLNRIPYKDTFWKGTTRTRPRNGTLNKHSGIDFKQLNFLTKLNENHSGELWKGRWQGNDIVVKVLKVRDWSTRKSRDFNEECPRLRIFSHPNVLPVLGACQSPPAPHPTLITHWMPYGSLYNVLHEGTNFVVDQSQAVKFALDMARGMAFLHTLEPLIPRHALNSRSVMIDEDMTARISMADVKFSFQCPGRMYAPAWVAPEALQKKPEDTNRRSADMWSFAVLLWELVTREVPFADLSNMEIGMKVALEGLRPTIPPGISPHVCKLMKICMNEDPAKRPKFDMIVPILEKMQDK
UniProt Q12906, sequence (Q12906 whole entry, looked up): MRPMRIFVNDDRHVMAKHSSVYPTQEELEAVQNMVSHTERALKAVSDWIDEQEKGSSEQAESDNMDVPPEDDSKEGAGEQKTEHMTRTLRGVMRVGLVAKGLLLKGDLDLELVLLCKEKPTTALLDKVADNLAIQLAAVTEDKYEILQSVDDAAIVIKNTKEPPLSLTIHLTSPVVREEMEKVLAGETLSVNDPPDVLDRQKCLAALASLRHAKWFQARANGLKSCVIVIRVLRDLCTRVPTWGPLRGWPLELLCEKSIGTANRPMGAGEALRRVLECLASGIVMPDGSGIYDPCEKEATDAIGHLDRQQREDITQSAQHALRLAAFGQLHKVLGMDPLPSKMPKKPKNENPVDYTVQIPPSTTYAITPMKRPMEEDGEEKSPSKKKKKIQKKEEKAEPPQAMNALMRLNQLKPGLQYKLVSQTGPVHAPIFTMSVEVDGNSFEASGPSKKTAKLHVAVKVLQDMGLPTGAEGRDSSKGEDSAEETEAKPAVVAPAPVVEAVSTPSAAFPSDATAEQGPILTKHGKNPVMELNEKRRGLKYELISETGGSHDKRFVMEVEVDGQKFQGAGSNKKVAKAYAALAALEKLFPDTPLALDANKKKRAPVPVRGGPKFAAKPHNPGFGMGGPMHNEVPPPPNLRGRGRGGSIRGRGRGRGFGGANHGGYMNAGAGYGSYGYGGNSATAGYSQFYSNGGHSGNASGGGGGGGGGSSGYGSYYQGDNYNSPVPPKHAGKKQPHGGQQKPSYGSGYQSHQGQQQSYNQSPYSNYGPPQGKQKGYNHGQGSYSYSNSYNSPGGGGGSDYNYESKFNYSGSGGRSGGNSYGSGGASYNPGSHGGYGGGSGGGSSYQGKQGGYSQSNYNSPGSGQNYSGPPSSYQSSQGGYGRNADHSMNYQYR
UniProt Q8IWB1, sequence (Q8IWB1 whole entry, looked up): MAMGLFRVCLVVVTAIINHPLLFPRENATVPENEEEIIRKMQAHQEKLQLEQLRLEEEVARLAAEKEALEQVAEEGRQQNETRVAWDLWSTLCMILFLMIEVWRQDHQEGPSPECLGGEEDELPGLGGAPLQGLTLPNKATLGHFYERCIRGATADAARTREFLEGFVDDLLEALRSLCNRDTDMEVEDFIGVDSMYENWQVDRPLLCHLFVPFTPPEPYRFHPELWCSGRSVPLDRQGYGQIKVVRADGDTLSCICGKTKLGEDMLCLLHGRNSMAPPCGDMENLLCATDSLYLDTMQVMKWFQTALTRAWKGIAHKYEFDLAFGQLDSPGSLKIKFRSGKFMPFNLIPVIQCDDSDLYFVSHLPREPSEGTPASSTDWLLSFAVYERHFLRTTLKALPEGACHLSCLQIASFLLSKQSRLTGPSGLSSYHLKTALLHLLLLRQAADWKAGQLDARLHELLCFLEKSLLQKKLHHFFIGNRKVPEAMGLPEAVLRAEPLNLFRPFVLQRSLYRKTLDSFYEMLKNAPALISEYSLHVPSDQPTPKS
UniProt Q9NQG6, sequence (Q9NQG6 whole entry, looked up): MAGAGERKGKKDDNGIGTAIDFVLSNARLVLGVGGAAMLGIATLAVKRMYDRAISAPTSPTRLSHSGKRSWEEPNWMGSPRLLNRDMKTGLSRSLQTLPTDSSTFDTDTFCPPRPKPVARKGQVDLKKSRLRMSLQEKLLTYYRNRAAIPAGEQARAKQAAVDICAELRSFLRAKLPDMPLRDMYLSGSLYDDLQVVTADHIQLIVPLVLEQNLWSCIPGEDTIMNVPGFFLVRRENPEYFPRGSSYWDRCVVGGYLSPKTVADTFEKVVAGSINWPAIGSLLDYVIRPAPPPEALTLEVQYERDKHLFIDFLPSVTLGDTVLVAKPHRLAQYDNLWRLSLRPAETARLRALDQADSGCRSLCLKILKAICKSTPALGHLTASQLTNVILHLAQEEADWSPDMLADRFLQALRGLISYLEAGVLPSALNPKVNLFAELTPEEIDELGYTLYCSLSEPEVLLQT
UniProt Q86WA8, sequence (Q86WA8 whole entry, looked up): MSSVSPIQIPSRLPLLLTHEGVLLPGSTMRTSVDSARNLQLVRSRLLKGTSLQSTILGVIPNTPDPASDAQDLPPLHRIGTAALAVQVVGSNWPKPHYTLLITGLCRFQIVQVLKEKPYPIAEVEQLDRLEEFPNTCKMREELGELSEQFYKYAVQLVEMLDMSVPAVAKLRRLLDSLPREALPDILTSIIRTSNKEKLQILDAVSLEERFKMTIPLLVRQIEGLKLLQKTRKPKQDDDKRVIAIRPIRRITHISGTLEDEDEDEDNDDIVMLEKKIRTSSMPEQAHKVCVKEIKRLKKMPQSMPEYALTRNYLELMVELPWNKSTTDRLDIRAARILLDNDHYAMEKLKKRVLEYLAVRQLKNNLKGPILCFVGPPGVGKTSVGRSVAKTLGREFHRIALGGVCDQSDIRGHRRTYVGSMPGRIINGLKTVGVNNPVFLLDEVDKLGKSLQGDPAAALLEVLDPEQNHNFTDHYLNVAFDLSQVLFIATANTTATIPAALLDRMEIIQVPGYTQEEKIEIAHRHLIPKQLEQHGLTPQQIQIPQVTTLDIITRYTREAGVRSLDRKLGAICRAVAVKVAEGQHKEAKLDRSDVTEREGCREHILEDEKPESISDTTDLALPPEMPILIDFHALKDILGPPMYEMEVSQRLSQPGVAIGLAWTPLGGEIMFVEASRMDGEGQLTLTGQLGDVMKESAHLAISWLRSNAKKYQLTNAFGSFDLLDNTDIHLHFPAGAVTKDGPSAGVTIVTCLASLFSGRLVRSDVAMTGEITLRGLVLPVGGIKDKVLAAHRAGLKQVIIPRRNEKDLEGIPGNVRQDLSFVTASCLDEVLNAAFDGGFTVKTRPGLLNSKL
UniProt O94889, sequence (O94889 whole entry, looked up): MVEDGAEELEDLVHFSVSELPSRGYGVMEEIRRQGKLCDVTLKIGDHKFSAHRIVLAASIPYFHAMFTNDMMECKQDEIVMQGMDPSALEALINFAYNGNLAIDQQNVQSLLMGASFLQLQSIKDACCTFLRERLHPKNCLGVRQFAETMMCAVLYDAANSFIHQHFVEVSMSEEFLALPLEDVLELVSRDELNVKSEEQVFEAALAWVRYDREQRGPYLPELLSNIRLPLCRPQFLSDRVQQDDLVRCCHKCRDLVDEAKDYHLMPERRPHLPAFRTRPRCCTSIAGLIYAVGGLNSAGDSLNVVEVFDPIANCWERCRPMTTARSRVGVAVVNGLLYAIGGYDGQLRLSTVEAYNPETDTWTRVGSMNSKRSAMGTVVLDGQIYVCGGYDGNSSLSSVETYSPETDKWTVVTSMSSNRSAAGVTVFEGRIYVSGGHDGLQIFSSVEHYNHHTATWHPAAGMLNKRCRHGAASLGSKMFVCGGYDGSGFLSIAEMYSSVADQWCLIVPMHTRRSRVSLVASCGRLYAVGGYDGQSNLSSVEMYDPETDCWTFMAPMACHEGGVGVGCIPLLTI
UniProt P32019, sequence (P32019 whole entry, looked up): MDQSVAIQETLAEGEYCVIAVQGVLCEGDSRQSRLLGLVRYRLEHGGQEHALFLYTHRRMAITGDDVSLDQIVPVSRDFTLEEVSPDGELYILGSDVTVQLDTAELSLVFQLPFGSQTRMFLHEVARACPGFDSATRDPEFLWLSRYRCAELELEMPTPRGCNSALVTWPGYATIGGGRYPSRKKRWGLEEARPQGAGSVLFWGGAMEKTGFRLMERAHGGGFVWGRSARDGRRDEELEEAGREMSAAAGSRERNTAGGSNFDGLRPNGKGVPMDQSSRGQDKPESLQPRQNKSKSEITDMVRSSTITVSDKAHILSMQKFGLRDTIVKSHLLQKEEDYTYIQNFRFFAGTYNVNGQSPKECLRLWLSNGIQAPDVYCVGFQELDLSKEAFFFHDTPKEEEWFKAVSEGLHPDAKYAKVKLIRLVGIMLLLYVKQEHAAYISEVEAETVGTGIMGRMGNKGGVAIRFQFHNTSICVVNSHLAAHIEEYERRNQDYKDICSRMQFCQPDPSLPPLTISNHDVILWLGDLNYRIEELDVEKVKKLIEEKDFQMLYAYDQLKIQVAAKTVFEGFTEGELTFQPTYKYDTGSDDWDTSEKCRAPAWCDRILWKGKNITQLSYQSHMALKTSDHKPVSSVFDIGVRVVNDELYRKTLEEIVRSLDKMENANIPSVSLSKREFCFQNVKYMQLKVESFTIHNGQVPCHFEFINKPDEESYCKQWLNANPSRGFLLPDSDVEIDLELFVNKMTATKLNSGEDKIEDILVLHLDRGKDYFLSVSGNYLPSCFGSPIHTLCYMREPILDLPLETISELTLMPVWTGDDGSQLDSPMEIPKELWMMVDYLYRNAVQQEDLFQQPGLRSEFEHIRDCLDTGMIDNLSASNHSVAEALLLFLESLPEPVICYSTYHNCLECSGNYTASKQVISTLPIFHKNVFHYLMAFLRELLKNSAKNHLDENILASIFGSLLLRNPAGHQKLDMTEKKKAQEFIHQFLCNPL
UniProt P49006, sequence (P49006 whole entry, looked up): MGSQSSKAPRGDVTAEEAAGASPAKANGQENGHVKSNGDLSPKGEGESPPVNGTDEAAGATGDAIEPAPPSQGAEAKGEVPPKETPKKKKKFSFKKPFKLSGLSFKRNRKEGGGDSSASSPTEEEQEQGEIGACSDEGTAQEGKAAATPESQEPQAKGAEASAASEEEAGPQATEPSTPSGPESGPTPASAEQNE

Row | Target | log2 fold change [1] | log2 fold change [2] | log2 fold change [3] | log2 fold change [4] | log2 fold change [5] | log2 fold change [6] | log2 fold change [7] | log2 fold change [8] | log2 fold change [9] | log2 fold change [10] | log2 fold change [11] | log2 fold change [12] | log2 fold change [13] | log2 fold change [14] | log2 fold change [15] | log2 fold change [16] | log2 fold change [17] | log2 fold change [18] | log2 fold change [19] | log2 fold change [20]
1 | MAP1LC3B2 (UniProt A6NCE7) | -0.074 | -0.072 | 0.05 | 0 | -0.003 | 0.004 | 0 | 0.044 | -0.015 | 0.108 | 0.016 | -0.115 | -0.063 | 0.037 | 0.026 | -0.015 | 0.004 | -0.015 | 0.032 | -0.048
2 | LRBA (UniProt P50851) | -0.05 | -0.221 (active) | 0.034 | 0.017 | 0 | -0.074 | 0.008 | 0.048 | -0.057 | -0.139 | 0.039 | -0.031 | -0.054 | 0.014 | -0.012 | -0.015 | -0.01 | -0.023 | 0.018 | -0.002
3 | MARK3 (UniProt P27448) | -0.057 | -0.078 | 0.097 | 0.019 | -0.03 | -0.019 | 0.055 | 0.049 | 0.051 | -0.549 (active) | 0.024 | -0.434 (active) | -0.011 | 0.058 | -0.367 | -0.176 | -0.016 | -0.069 | 0.096 | 0.033
4 | MED16 (UniProt Q9Y2X0) | 0.128 | 0.101 | 0.004 | -0.262 | -0.002 | 0.031 | 0.086 | 0.05 | 0.087 | 0.06 | -0.006 | -0.044 | -0.236 | -0.098 | 0.074 | -0.009 | -0.004 | 0.043 | -0.025 | -0.052
5 | ITPRIP (UniProt Q8IWB1) | -0.037 | -0.148 | -0.012 | -0.019 | -0.016 | 0.031 | 0 | 0.044 | -0.111 | -0.017 | -0.028 | 0.016 | -0.116 | 0.034 | 0.011 | -0.037 | 0.034 | -0.084 | -0.009 | 0.013
6 | ILK (UniProt Q13418) | 0.033 | 0.064 | 0.035 | -0.04 | -0.037 | -0.052 | -0.006 | 0.051 | 0.125 | -0.191 | -0.119 | 0.043 | -0.107 | 0.01 | -0.034 | 0 | 0.026 | 0.031 | 0.03 | 0.06
7 | LIAS (UniProt O43766) | 0.051 | 0.055 | -0.021 | -0.011 | 0.027 | -0.044 | -0.043 | 0.003 | -0.052 | 0.057 | 0.049 | 0.271 (active) | 0.065 | -0.056 | 0.029 | 0.018 | 0.017 | -0.027 | 0 | 0.022
8 | ILF3 isoform 7 (UniProt Q12906) | 0.348 | 0.356 | -0.021 | -0.185 | -0.02 | 0.135 | -0.101 | -0.095 | 0.146 | 0.231 | 0.001 | 0.087 | 0.362 | -0.044 | 0.03 | 0.554 (active) | 0.202 | -0.003 | 0.032 | 0
9 | MIEF1 (UniProt Q9NQG6) | -0.053 | -0.098 | 0.031 | 0.073 | 0.019 | 0.019 | 0.054 | 0.041 | -0.018 | -0.546 (active) | -0.016 | -0.042 | -0.031 | -0.024 | -0.002 | 0.014 | -0.009 | -0.088 | 0.023 | -0.018
10 | LONP2 (UniProt Q86WA8) | 0.141 | 0.16 | 0.063 | 0.336 | -0.032 | 0.034 | -0.106 | 0.05 | 0.054 | 0.17 | 0.006 | 0.003 | -0.029 | 0.135 | 0 | -0.12 | 0.067 | -0.079 | 0.13 | 0.007
11 | MARCKSL1 (UniProt P49006) | -0.055 | 0.038 | 0.021 | -0.055 | 0.02 | -0.015 | -0.044 | 0.012 | -0.08 | 0.147 | 0.02 | 0.315 (active) | -0.005 | -0.043 | 0.013 | 0.007 | -0.035 | 0.063 | -0.04 | -0.008
12 | INPP5B (UniProt P32019) | 0.021 | -0.04 | 0.002 | 0.007 | -0.029 | 0.031 | 0.057 | 0.012 | 0.12 | 0.003 | 0.024 | -0.079 | -0.076 | 0.07 | -0.007 | 0.112 | 0.066 | 0.043 | -0.151 | 0.141
13 | KLHL18 (UniProt O94889) | 0.075 | -0.178 | -0.123 | 0.36 (active) | -0.038 | -0.01 | -0.073 | -0.019 | 0 | 0.034 | -0.033 | -0.042 | -0.084 | 0.144 | -0.077 | -0.04 | -0.042 | 0.007 | 0.019 | -0.05
14 | MAPK9 (UniProt P45984) | -0.055 | -0.087 | 0.006 | -0.005 | -0.004 | 0.03 | 0 | 0.04 | -0.038 | -0.071 | -0.118 | 0.046 | 0.002 | -0.013 | 0.328 (active) | 0.003 | -0.02 | 0 | 0.018 | 0.029
15 | MCU (UniProt Q8NE86) | -0.147 | -0.249 (active) | 0.014 | 0.075 | -0.082 | -0.048 | 0.011 | 0.034 | -0.045 | -0.23 (active) | 0.039 | -0.028 | -0.08 | 0.036 | 0.013 | -0.043 | -0.032 | -0.014 | -0.017 | -0.032
16 | MAP2K7 isoform 4 (UniProt O14733) | -0.026 | -0.005 | 0.022 | 0.07 | 0.017 | -0.086 | -0.017 | 0.033 | -0.065 | -0.15 | 0.063 | 0.026 | -0.028 | -0.002 | -0.04 | -0.012 | 0.036 | -0.001 | 0.013 | -0.01
